# Measured values published in PubChem BioAssay (Tox21).
# Values joined by “and” are separate entries in the source; they are usually repeats but may differ in a detail not shown here. Identical values can stand only once. Inconclusive results are not listed. A call without a number means that no potency is given here. Active and inactive are the calls of the source. The call rests on the fitted dose curve; in most records, active means well fitted cell-killing curve with a large enough effect in the repeat runs; inconclusive means weak or mixed curves, or effect the other way; inactive means no such curve, though single readings can be large or run the other way.
# Test: qHTS assay to identify small molecule agonists of the estrogen receptor alpha (ER-alpha) signaling pathway in the presence of an antagonist - cell viability counter screen (AID 1259386);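 further: cells exposed to compounds for 22 h at 37 °C before the viability read; nearly all actives have a fitted effect of over 30% in size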
# Conditions: VM7Luc4E2 viability, CellTiter-Fluor fluorescence, 22 h; series mostly up to 92.4 µM
# Description: National Center for Advancing Translational Sciences [NCATS]
# NIH Chemical Genomics Center [NCGC]
# U.S. Environmental Protection Agency [EPA]
# National Institutes of Environmental Health Sciences [NIEHS]
# National Toxicology Program [NTP]
# U.S. Food and Drug Administration [FDA]
# Estrogen receptor (ER), a member of nuclear hormone receptor plays an important role in development, metabolic homeostasis and reproduction. Two subtypes of ER, ER-alpha and ER-beta, have similar expression patterns with some uniqueness in both types. Endocrine disrupting chemicals (EDCs) and their interactions with steroid hormone receptors like ER causes disruption of normal endocrine function. Therefore, it is important to understand the effect of environmental chemicals in ER signaling pathway. For identifying ER agonists, VM7Luc4E2 cell line has been used in the current assay.
# VM7Luc4E2 cell line (provided by Denison MS, University of California) endogenously expresses full-length ER-alpha and is stably transfected with a plasmid containing four estrogen responsive elements (ERE) upstream of a luciferase reporter gene. This current screening for measuring luciferase reporter gene activity using VM7Luc4E2 cells against Tox21 10K library collection is a confirmation study on agonist mode screening in presence of ER-antagonist (ICI-182,780) at 10.0nM final concentration. The cytotoxicity of the compounds was tested in parallel by measuring the cell viability using CellTiter-Fluor assay system (Promega, Madison, WI) in the same wells.
# Tox21 Assay Protocol Summary:
# VM7Luc4E2 cells were cultured in phenol red free assay medium containing 10% charcoal stripped FBS for 5 days prior to the assay. The cells were dispensed at 4,000 cells in 4uL of assay medium per well into white wall/solid-bottom 1536-well plates (Corning Life Sciences, Corning, NY) using a Multidrop Combi (Thermo Fisher Scientific Inc., Waltham, MA) dispenser. After the assay plates were incubated at 37C and 5% CO2 for 24hr, 1uL of 10.0nM (final concentration) ICI-182,780 or assay buffer was added using two separate tips of Flying Reagent Dispenser (FRD, Aurora Discovery, San Diego, CA). Then 23nL of compounds dissolved in DMSO at 15 concentrations and positive controls or DMSO only was transferred to the assay plates by a Pintool station (Wako, San Diego, CA). The assay plates were incubated at 37C and 5% CO2 for 22hr. After 21hr incubation at 37C, 1uL/well CellTiter-Fluor reagent (Promega Corporation, Madison, WI) was added to each well using FRD and after 1hr incubation at 37C and 5% CO2, the fluorescence signal was measured on ViewLux plate reader (PerkinElmer, Shelton, CT).
# Potency means the concentration at half of the fitted maximal effect.
row,Structure (SMILES),Potency
1,CCC(C)c1ccc(O)cc1 (stereo not given),inactive
2,C=CCc1ccc(OC)cc1,inactive
3,CCOP(=S)(OCC)O/N=C(\C#N)c1ccccc1,inactive
4,c1ccc(N=Nc2ccccc2)cc1,inactive
5,O=c1oc2ccccc2c(O)c1C(CC(O)c1ccc(-c2ccc(Br)cc2)cc1)c1ccccc1 (stereo not given),inactive
6,c1cc(OCC2CO2)ccc1Cc1ccc(OCC2CO2)cc1 (stereo not given),inactive
7,O=S(=O)(Oc1ccc(Cl)cc1)c1ccc(Cl)cc1,inactive
8,Cc1cccc(N)c1N,inactive
9,CC(C)Oc1cc(-n2nc(C(C)(C)C)oc2=O)c(Cl)cc1Cl,inactive
10,O=Cc1ccco1,inactive
11,O=[N+]([O-])c1ccc(O)c([N+](=O)[O-])c1,30.8 µM (active) and 27.3 µM (active)
12,c1ccc(P(c2ccccc2)c2ccccc2)cc1,inactive
13,Nn1cnnc1,inactive
14,CN(C)C(=O)Nc1ccc(Cl)cc1,inactive
15,O=C(O)C(F)(F)C(F)(F)C(F)(F)C(F)(F)C(F)(F)C(F)(F)C(F)(F)F,inactive
16,COc1ccc(C=O)cc1,inactive
17,NC(=S)Nc1ccccc1,inactive
18,Nc1ccc(Cl)c(Cl)c1,inactive
19,CCCCN(CC)c1c([N+](=O)[O-])cc(C(F)(F)F)cc1[N+](=O)[O-],inactive
20,CCC(C)(C)c1ccc(O)cc1,inactive

row,Structure (SMILES),Potency
1,COC(=O)c1sccc1S(=O)(=O)NC(=O)Nc1nc(C)nc(OC)n1,inactive
2,Brc1ccc(Oc2cc(Br)c(Br)cc2Br)c(Br)c1,inactive
3,c1nc[nH]n1,inactive
4,NCc1cccnc1,inactive
5,CCC(CC)Nc1c([N+](=O)[O-])cc(C)c(C)c1[N+](=O)[O-],inactive
6,Cc1ccc(OP(=O)(Oc2ccc(C)cc2)Oc2ccc(C)cc2)cc1,inactive
7,Nc1ccc(-c2ccc(N)c(N)c2)cc1N,54.3 µM (active)
8,CCC(C)(c1ccc(O)cc1)c1ccc(O)cc1,inactive
9,N#Cc1cc(Br)c(O)c(Br)c1,inactive
10,CCCCNC(=O)n1c(NC(=O)OC)nc2ccccc21,inactive
11,CCN(N=O)C(N)=O,inactive
12,CCc1cccc(CC)c1N(COC)C(=O)CCl,inactive
13,CCN(CC)N=O,inactive
14,NNC(=S)NN,inactive
15,CCOc1cc(Oc2ccc(C(F)(F)F)cc2Cl)ccc1[N+](=O)[O-],inactive
16,NNC(N)=S,inactive
17,COP(=S)(OC)Oc1cc(Cl)c(Cl)cc1Cl,inactive
18,CNC(=O)N(C)c1nnc(C(C)(C)C)s1,inactive
19,C#C[C@]1(O)CC[C@H]2[C@@H]3CCC4=CC(=O)CC[C@]4(C)[C@H]3CC[C@@]21C,inactive
20,Oc1c(Cl)c(Cl)c(Cl)c(Cl)c1Cl,inactive
